The chains are these.
B1: chr14:35182089:35182090:-_ENSG00000165410_ENST00000422678|hu_mus|motif|central (ssRNA)
RNA: GGGAGUUCUACAGUCCGACGAUCCUUAAGAUCAAAUGGCACUUGGCUAUUAUUUUAUAGUGGCUUUCCUUCAAGGGAAACGGCAACACUGCCCCCCAGUUUCUCUCCCAGCGUCGAGCGGUCCUUAAUAUCGUCCAAGCCAUUCAACAGAGGAUUGAGCAUCA
B2: chr13:90244479:90244480:+_ENSMUSG00000012422_ENSMUST00000161568|mus_hu|FALSE|FALSE (ssRNA)
RNA: GGGAGUUCUACAGUCCGACGAUCCAAAAUGGUGUGCCCAGAGGAAAAGCAAGCACUAUUAAAUAUUAAUGCAAUCCUUAUCAACACAAAUUGAGCCAUUUUAAUAAAAAAGCUAGUCCAAAAAAGGUUCUCAUUCUAUAAAGACAACAGAGGAUUGAGCAUCA
B3: chr10:117127018:117127019:-_ENSMUSG00000020184_ENSMUST00000020408|mus_mus|FALSE|FALSE (ssRNA)
RNA: GGGAGUUCUACAGUCCGACGAUCAGAUGGAAAGGACUUCUCACAUACACUUCCAAAGUCCUUCCAAGCGGAGAUUAUUUAAAAUAUAAGGAAAAUAUAAACAGCCAAUGCAAAUUACUUAAAACACAAAUAUAAAAUAAACAACAACAGAGGAUUGAGCAUCA
B4: chr3:58389949:58389950:+_ENSMUSG00000075700_ENSMUST00000107924|mus_hu|FALSE|FALSE (ssRNA)
RNA: GGGAGUUCUACAGUCCGACGAUCCAAGAAGAAAACCAUCAUACAUGCAUAAACCUUAUUUUCUUGGCCCCACUGCCAGAUGCUAGGAGCUUGCAUGCCAAAGAAAGCAAAAGGAUCCUUGCCAACAAUUAUUAAGCCUAUUAACAACAGAGGAUUGAGCAUCA
B5: chr2:47387770:47387771:-_ENSG00000143933_ENST00000272298|hu_mus|hu_hu_hu_mus_True|18_38 (ssRNA)
RNA: GGGAGUUCUACAGUCCGACGAUCAAGGUUUAAGGACAAUGACAGUAAGAUAAGGGAAGAAAACAUGGAGGAAUGAAGUCCUAAUUACUAUACAUGCAUAUUUUUUUACAGUAGGGGAGAAACCUUUUUUACAGAUAAGUUACACAACAGAGGAUUGAGCAUCA
B6: chr17:26793470:26793471:+_ENSMUSG00000001576_ENSMUST00000167662|mus_hu|FALSE|FALSE (ssRNA)
RNA: GGGAGUUCUACAGUCCGACGAUCCGGAGCUUAGAGCCAAAAAUUACAAAUGGCAGAGACUUGAGCUAUCCAUAAGAUAAUUUUAAAAAUCCUUCCACUGGACACUCCCCUUCAUUACAAAAGUAUGCAAACAAUCUUGCUAUACAACAGAGGAUUGAGCAUCA
B7: chr2:91446484:91446485:+_ENSMUSG00000040549_ENSMUST00000099716|mus_hu|motif|central (ssRNA)
RNA: GGGAGUUCUACAGUCCGACGAUCCAAUUUCUCAUCUGCCAUGUGUGUGUUGUAGAUGAGUCUUAGCUGCAUAAAAGUGGCGGUCAGAAACUGAUCAAUAUGGCCGGACAUGGCUUCAGCUUUGUCUUCCUGUCUCAGGACCUCCAACAGAGGAUUGAGCAUCA
B8: 89236039_89237110_928_3pUTR_ENSG00000065243_ENST00000370521|human|control|control (ssRNA)
RNA: GGGAGUUCUACAGUCCGACGAUCGGUUUUGCAUUAUCAAAAGCCAAUUCAUUAGUCUGGACUGCCUGAAGAAUCUGCAUUCGUAUGACUUCUAUUUUUGUCUUGCUGUCCUGGAGCAGUUGCUGAGCUGUACCAUGGAGUUUCCAACAGAGGAUUGAGCAUCA
B9: chr17:56552419:56552420:-_ENSMUSG00000013236_ENSMUST00000086828|mus_mus|mus_mus_mus_hu_False|8_48 (ssRNA)
RNA: GGGAGUUCUACAGUCCGACGAUCAAAAAAUACACUAUUUAAAAAAAAUGAAAUGUCACGGGAUACAGUUACACUGAGAGUUUUAAAAAAAAAUAAGAUUCUGGUCCCAGCCCAGUGUCCCCAGGCUGAGUGCGGAAGAGGAGCCAACAGAGGAUUGAGCAUCA
B10: chr17:56552419:56552420:-_ENSMUSG00000013236_ENSMUST00000086828|mus_hu|FALSE|FALSE (ssRNA)
RNA: GGGAGUUCUACAGUCCGACGAUCAAAAAAUACACUAUUUAAAAAAAAUGAAAUGUCACGGGAUACAGUUACACUGAGAGUUUUAAAAGAAAGCUGGAUUCUGGUCCCAGCCCAGUGUCCCCAGGCUGCAGAGCGGGGAGGAGCCAACAGAGGAUUGAGCAUCA
B11: chr17:56552419:56552420:-_ENSMUSG00000013236_ENSMUST00000086828|mus_mus|mus_mus_mus_hu_False|8_98 (ssRNA)
RNA: B9 RNA with U38A, U39A, A88G, A92G, U93C, A94U, A95G
B12: chr17:56552419:56552420:-_ENSMUSG00000013236_ENSMUST00000086828|mus_mus|mus_mus_mus_hu_False|98_98 (ssRNA)
RNA: B10 RNA with U38A, U39A
B13: chr5:145543945:145543946:-_ENSG00000133706_ENST00000545646|hu_hu|hu_hu_hu_mus_True|1_8 (ssRNA)
RNA: GGGAGUUCUACAGUCCGACGAUCCUGAACGGCCAGUGGUGGGAAAUAAUCAAGCCAGUGCUCUGCUUCAGAAAACUUCACUAUGUCGUCAUCAGAGAGCCCAAGGGAUUUCAUAAUGUCCCACUGGUAUUUAGAAGAUCCAGCCAACAGAGGAUUGAGCAUCA
B14: chr17:56552419:56552420:-_ENSMUSG00000013236_ENSMUST00000086828|mus_mus|mus_mus_mus_hu_False|1_98 (ssRNA)
RNA: B10 RNA with U38A, U39A, A138C, G139A, C143G

Residue numbers refer to the chain shown, from its start. Over roughly 24,000 sequences, “enrichment r” has its median near 0.99; the highest 2% begin near 3.7. Shown is part of a subset that was picked to be rich in the highest values.

This is an account of results in publication PMC12136788.

The assay addresses T1, UNK ZnF1-3 (human, UniProt Q9C0B0 31-174).
T1 sequence: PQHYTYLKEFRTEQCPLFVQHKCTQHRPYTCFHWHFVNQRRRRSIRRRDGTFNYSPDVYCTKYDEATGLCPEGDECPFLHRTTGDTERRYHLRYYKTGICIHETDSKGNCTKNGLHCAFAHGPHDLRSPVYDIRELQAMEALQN
Description: nsRBNS (natural sequence RNA bind-n-seq); RBNS binding buffer (assumed for nsRBNS): 25 mM Tris pH 7.5, 150 mM KCl, 3 mM MgCl2, 0.01% Triton X-100, 500 ug/ml BSA, 20 U/ml SUPERase-In, 4 C; UNK is unkempt and MSI1 is Musashi-1; names of the RNAs are library labels; protein concentration not given here; high values mean tight binding.
B1 yielded a binding signal of 1.04 enrichment R.

Consider B2, for which the binding signal is 4.62 enrichment R.

B3 displayed a binding signal of 5.74 enrichment R.

For the molecule B4, the binding signal is 1.51 enrichment R. The figure for B5 is 1.7 enrichment R. With B6, the binding signal was found to be 3.67 enrichment R.

For B7, the binding signal is 0.637 enrichment R. For the molecule B8, the binding signal stood at 0.571 enrichment R.

B9 showed a binding signal of 6.71 enrichment R. With B10, the binding signal was determined as 3.32 enrichment R. In the case of B11, the binding signal came to 5.52 enrichment R. With B12, the binding signal is 4.54 enrichment R.

Consider B13, for which the binding signal came out at 1.44 enrichment R. In the case of B14, the binding signal came out at 5.8 enrichment R.
